In all, about 390,000 compounds went through this assay and about 4,700 (1.2%) were called active. Entries that show only a call come without a potency. Roughly 4% stayed inconclusive and do not appear here. The sample holds actives, similar compounds and a random draw of the others, so the mix is not that of the screen. The call rests on the fitted dose curve; in most records, active means well fitted inhibition curve with a large enough effect; inconclusive means small, poorly fitted or top-dose-only effect, or another doubt; inactive means no such curve, though single readings can be large or run the other way.
Potency means the concentration at half of the fitted maximal effect.

Sequence of DNA polymerase eta (Homo sapiens) (Q9Y253 whole entry, looked up): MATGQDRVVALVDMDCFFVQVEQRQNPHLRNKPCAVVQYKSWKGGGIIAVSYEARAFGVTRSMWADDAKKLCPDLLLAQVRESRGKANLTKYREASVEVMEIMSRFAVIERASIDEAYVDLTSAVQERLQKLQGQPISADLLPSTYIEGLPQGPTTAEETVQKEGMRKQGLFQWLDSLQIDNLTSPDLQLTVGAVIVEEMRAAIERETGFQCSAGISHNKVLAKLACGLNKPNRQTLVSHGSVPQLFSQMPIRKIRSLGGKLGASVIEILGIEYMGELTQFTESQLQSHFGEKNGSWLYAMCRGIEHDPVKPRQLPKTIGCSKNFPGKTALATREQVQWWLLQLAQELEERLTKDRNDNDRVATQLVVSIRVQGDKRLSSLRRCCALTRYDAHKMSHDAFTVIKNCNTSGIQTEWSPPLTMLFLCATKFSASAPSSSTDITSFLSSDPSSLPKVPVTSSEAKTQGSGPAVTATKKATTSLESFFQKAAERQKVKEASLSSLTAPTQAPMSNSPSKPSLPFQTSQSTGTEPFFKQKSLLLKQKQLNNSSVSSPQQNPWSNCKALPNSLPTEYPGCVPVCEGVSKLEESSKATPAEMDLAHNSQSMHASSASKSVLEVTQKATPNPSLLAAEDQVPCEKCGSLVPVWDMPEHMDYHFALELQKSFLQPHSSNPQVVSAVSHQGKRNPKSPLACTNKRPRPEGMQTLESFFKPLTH

In this test the target is DNA polymerase eta (Homo sapiens) (UniProt Q9Y253). Description: qHTS for Inhibitors of Polymerase Eta. Particulars: recombinant Pol eta, fluorescent DNA replication assay; series mostly up to 114 µM. The gist of the method:
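Pol eta (10 nM) was preincubated with compounds for 15 min at room temperature, after which fluorescent replication substrate (50 nM final) was added to start the reaction. Fluorescence was read kinetically at 0 and 10 min.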
Background: Quantitative high-throughput screening tests each substance at several concentrations.
For the molecule `Cc1ccc(-c2cn3c(n2)sc2cc(C(=O)NCc4cccs4)ccc23)c(C)c1`, the Potency result was “inactive”.

For `Cc1cc(Cl)ccc1OCC(=O)N(Cc1ccc(N(C)C)cc1)C1CCS(=O)(=O)C1` (stereo not drawn), the Potency result is “inactive”.

As to `CC1=C(c2ccc(C)cc2)S(=O)(=O)NC1=NCCCN1CCN(c2cc(C)ccc2C)CC1`, the Potency result was “inactive”.

For the molecule `Cc1cc2nc(-c3ccc(NC(=O)c4cc5ccccc5o4)cc3)oc2cc1C`, the Potency result was “inactive”.

As to `O=C(CN1CCCCCC1)Nc1ccc(Br)cc1[N+](=O)[O-]`, the Potency entry is “inactive”.

For the molecule `CC(=O)c1sc2nc(SCC(=O)N3CCCCC3)[nH]c(=O)c2c1C`, the Potency is 10 µM (active).

Turning to `COc1cc(NS(=O)(=O)c2ccc(NC(=S)NC(=O)c3ccccc3)cc2)nc(OC)n1`, the Potency entry was “inactive”.

As for `CCN(c1ccc(Cl)cc1)S(=O)(=O)c1nnc(NC(=O)c2ccco2)s1`, the Potency was 39.8 µM (active).

For the molecule `COc1cccc(/C=N/Nc2ccc(S(=O)(=O)Nc3ccccc3C(=O)O)cc2[N+](=O)[O-])c1O`, the Potency was 17.8 µM (active).

Consider `Cc1cc(C)c(NC(=O)CCc2c(C)nc3c(c(C)nn3C(C)(C)C)c2C)c(C)c1`, for which the Potency result is “inactive”.

For the molecule `COc1cccc2c(C)c(C(=O)O)[nH]c12`, the Potency was 12.6 µM (active).

As for `O=C(CN1C(=O)c2cccc3cccc1c23)Nc1ccccc1`, the Potency was 50.1 µM (active).

With `CCc1nnc(NC(=O)CSc2nnc(COc3ccc(C#N)cc3)n2-c2ccccc2)s1`, the Potency entry is “inactive”.

For `CCCCOc1ccc(C(=O)Nc2cccc(-c3nc4ccccc4o3)c2C)cc1`, the Potency entry is “inactive”.

For `CC(=O)c1ccc(NC(=O)CCc2nnc3ccc(NCc4ccco4)nn23)cc1`, the Potency result is “inactive”.

Regarding `CCCCN1CC(c2nc3ccccc3n2CCCCOc2ccc(C)cc2C)CC1=O` (stereo not drawn), the Potency result is “inactive”.

As to `Cc1cccc(OCCCC(=O)Nc2sc3c(c2C(N)=O)CCC(C)C3)c1` (stereo not drawn), the Potency result is “inactive”.

Regarding `O=C(CC1N=C2c3ccccc3N=C(SCc3cccc(Cl)c3)N2C1=O)NCc1ccc2c(c1)OCO2` (stereo not drawn), the Potency result is “inactive”.

As to `C=CCn1c(=O)c(C(=O)NCc2ccc3c(c2)OCO3)c(O)c2ccccc21`, the Potency entry was “inactive”.

With `COc1cccc2c1cc1c(=O)n(CC(=O)N3CCN(c4cccc(Cl)c4)CC3)nc(C)n12`, the Potency result is “inactive”.

Turning to `CCOC(=O)c1ccc(N2C(=O)c3[nH]nc(-c4ccccc4)c3C2c2ccc(C(C)C)cc2)cc1` (stereo not drawn), the Potency result is “inactive”.

For `O=C(CC1N=C2c3ccccc3N=C(SCc3ccc(F)cc3)N2C1=O)NCc1cccs1` (stereo not drawn), the Potency entry is “inactive”.

For the molecule `Cc1nn(CC(=O)NCCc2ccccc2)c(=O)c2c1sc1ccccc12`, the Potency entry is “inactive”.

With `O=C(CCNC(=O)c1ccccc1)NN=Cc1ccc(Br)o1`, the Potency is 56.2 µM (active).

Take `O=c1[nH]n(-c2ccc([N+](=O)[O-])cc2)c(=O)c2ccccc12`: the Potency is 39.8 µM (active).

With `COc1ccc(NC(=O)c2sc3nc[nH]c(=O)c3c2C)cc1`, the Potency entry is “inactive”.

With `COc1ccc(OC)c(NC(=O)CN2CCCN(Cc3cc(C)ccc3C)S2(=O)=O)c1`, the Potency result was “inactive”.

Regarding `Cc1ccc(-c2nn(-c3ccccc3)cc2/C=C2\SC(=S)N(CCCCCC(=O)O)C2=O)o1`, the Potency is 44.7 µM (active).

In the case of `Cc1ccc(S(=O)(=O)n2nc(C)c(S(=O)(=O)N3CCCCCC3)c2C)cc1`, the Potency entry was “inactive”.

Turning to `COc1ccc(NC(=O)CSC2=Nc3ccccc3C3=NC(CC(=O)NCc4ccccc4OC)C(=O)N23)cc1Cl` (stereo not drawn), the Potency entry is “inactive”.

As for `Cc1ccc(Cc2c(C)nc3nc(SCC(=O)NCCN4CCOCC4)nn3c2C)cc1`, the Potency result is “inactive”.

As to `COc1cccc(NC(=O)N(Cc2cn(C)c3ccccc23)C2CCCCCC2)c1`, the Potency result was “inactive”.

For `COc1cc(C(=O)NCCc2csc3nc(-c4ccccc4C)nn23)cc(OC)c1OC`, the Potency entry was “inactive”.

For `CCc1ccc(C2C(C(=O)Nc3ccccc3)=C(C)Nc3c(C(=O)Nc4ccc(C)cc4)cnn32)cc1` (stereo not drawn), the Potency result was “inactive”.

In the case of `COc1ccc(C(=O)Nc2nonc2-c2ccc(OC)c(OC)c2)cc1Cl`, the Potency entry is “inactive”.

As to `CC(C)(C)C(=O)OCc1nc(-c2ccc(O)c(O)c2)cs1`, the Potency is 14.1 µM (active).

Regarding `COc1ccc(OCc2n[nH]c(=S)n2N)cc1`, the Potency result was “inactive”.

In the case of `COc1cc(CN2CC(C)CC(C)C2)cc([N+](=O)[O-])c1O` (stereo not drawn), the Potency entry was “inactive”.

Regarding `CCOc1ccc(NC(=O)C(=O)NCCc2csc3nc(-c4ccccc4F)nn23)cc1`, the Potency entry is “inactive”.

For the molecule `O=C1C(Cl)=C(Oc2ccccc2)C(=O)c2ccccc21`, the Potency is 7.94 µM (active).

For `O=C(c1cnn(-c2ccc(F)cc2)c1-n1cccc1)N1CCN(c2ccc(F)cc2)CC1`, the Potency result was “inactive”.

Consider `CC(=O)c1nn(-c2ccc(OC(F)(F)F)cc2)nc1Nc1ccccc1`, for which the Potency entry was “inactive”.

In the case of `COc1cc2c(=O)c(S(=O)(=O)c3ccc(C(C)C)cc3)cn(Cc3ccccc3C)c2cc1OC`, the Potency result is “inactive”.

As to `CC(C)(CNC(=O)c1ccc(Cl)c(S(=O)(=O)N2CCc3ccccc3C2)c1)N1CCOCC1`, the Potency result is “inactive”.

In the case of `COc1ccccc1CNC(=O)c1ccc(NC(=O)N2CC(C)Sc3ccccc32)cc1` (stereo not drawn), the Potency entry is “inactive”.

Take `O=C(NCCCO)C(=O)Nc1c2c(nn1-c1ccc(F)cc1)CSC2`: the Potency entry is “inactive”.

In the case of `CCN(CC)c1nn2c(=O)c(C(=O)NCCc3ccccc3)cnc2s1`, the Potency result is “inactive”.

As to `Cc1cccc2c1-c1sc(C(=O)Nc3ccc(F)cc3F)cc1CO2`, the Potency entry was “inactive”.

Take `CCCN(C(=O)Cn1ncc2c([nH]c3ccc(C)cc32)c1=O)c1ccccc1C`: the Potency entry was “inactive”.

Consider `O=C(Nc1nnc(S(=O)(=O)N2CCCc3ccccc32)s1)c1cccc(F)c1`, for which the Potency was 50.1 µM (active).

On to `CCCNC(=O)c1ccc2c(c1)ncn2-c1ccc(C)cc1C`, for which the Potency result is “inactive”.

As for `CCS(=O)(=O)C1=NSC2=NC(=O)/C(=C\c3ccc(OS(=O)(=O)c4ccccc4)cc3)C(=N)N21`, the Potency is 20 µM (active).

For the molecule `CCOC(=O)c1sc(NC(=O)CSc2nc(O)c(Cc3ccccc3)c(=O)[nH]2)nc1C`, the Potency result is “inactive”.

For the molecule `Cc1cc(C)c(NC(=O)CSc2nc3nccnc3c(=O)n2CCc2c[nH]c3ccccc23)c(C)c1`, the Potency result is “inactive”.

For `Cc1ccc2nc(CNC(=O)c3ccccc3)[nH]c2c1`, the Potency result was “inactive”.

Take `COc1ccccc1NC(=O)CN1C(=O)c2ccccc2Sc2ccc(C(=O)N3CCCC3)cc21`: the Potency was 79.4 µM (active).

In the case of `Cc1noc(C)c1NC(=O)Nc1cccc2c1O[C@H](CN(C)C(=O)Nc1ccccc1)[C@@H](C)CN([C@H](C)CO)C2=O`, the Potency entry was “inactive”.

In the case of `COc1ccc(C)cc1NC(=O)c1[nH]c(C)c(C(C)=O)c1C`, the Potency entry was “inactive”.

For the molecule `CCC(=O)N1CCc2cc(S(=O)(=O)NC(Cc3ccccc3)C(=O)NCc3ccc(C)cc3)ccc21` (stereo not drawn), the Potency result is “inactive”.

In the case of `CCOc1ccc2nc(N3CCCC(C(=O)Nc4cc(C)ccc4C)C3)sc2c1` (stereo not drawn), the Potency result is “inactive”.

For the molecule `Cc1ccccc1CSc1nnc(-c2ccccc2)c(=O)[nH]1`, the Potency entry was “inactive”.

On to `O=C(c1ccc(NS(=O)(=O)c2ccc3[nH]c(=O)[nH]c3c2)cc1)N1CCCCC1`, for which the Potency entry is “inactive”.

On to `O=C(NCCc1ccccc1)c1cnc2sc(N3CCCC3)nn2c1=O`, for which the Potency entry was “inactive”.

Regarding `COc1ccc2c(c1)c(=O)c(C(=O)c1ccccc1)cn2CC(=O)Nc1ccc2c(c1)OCCO2`, the Potency entry was “inactive”.

As to `CCN1CCN(c2cc(C)c3cc(NC(=O)c4cc(Cl)ccc4OC)ccc3n2)CC1`, the Potency entry was “inactive”.

`CCOC(=O)c1cc2c(=O)n3ccccc3nc2n(Cc2ccco2)c1=NC(=O)c1ccc(F)cc1`: the Potency result was “inactive”.

`CCOc1cccc(CNC(=O)c2ccc(N3CCCC3)c(NC(=O)Nc3ccccc3CC)c2)c1`: the Potency result is “inactive”.

In the case of `O=C(O)c1cc(S(=O)(=O)Nc2ccc3cn[nH]c3c2)ccc1Br`, the Potency is 50.1 µM (active).

For the molecule `COc1cc(NS(=O)(=O)c2ccc3c(c2)OCC(C(=O)N2CCCC2)O3)cc(OC)c1` (stereo not drawn), the Potency result is “inactive”.

`CC(=O)c1ccc(NC(=O)CSc2nnc(NC(=O)Nc3ccccc3)s2)cc1`: the Potency entry was “inactive”.

Take `CCC(=O)N1CCc2cc(S(=O)(=O)NCCC(=O)Nc3cccc(C)c3C)ccc21`: the Potency result is “inactive”.

For `CC1CCN(C(=O)CCc2nnc3ccc(NCc4ccco4)nn23)CC1`, the Potency result was “inactive”.

Take `O=C(C1=C(O)C(=O)N(c2ncccn2)C1c1cccs1)c1ccco1` (stereo not drawn): the Potency was 79.4 µM (active).

Regarding `O=C(CSc1ncc(-c2ccccc2)[nH]1)Nc1ccc(F)cc1F`, the Potency entry was “inactive”.

Turning to `COc1ccc(CNC(=O)c2cc3c(-c4ccccc4F)nn(C)c3s2)c(OC)c1`, the Potency result was “inactive”.

In the case of `Cc1ccccc1NC(=O)c1cc2c([nH]c1=O)CC(C)(C)CC2=O`, the Potency result was “inactive”.

Take `NC(=O)c1c(NC(=O)CSc2nnc(-c3ccco3)n2N)sc2c1CCCC2`: the Potency is 12.6 µM (active).

With `Cc1cccc2nc(-c3ccc(Cl)s3)c(Nc3ccc4c(c3)OCCO4)n12`, the Potency entry is “inactive”.

With `CS(=O)(=O)C1=NN2C(=N)/C(=C\c3ccc(OCCOc4ccccc4)cc3)C(=O)N=C2S1`, the Potency was 44.7 µM (active).

Consider `CCc1ccc2oc(-c3ccc(NC(=O)c4cc5ccccc5o4)cc3)nc2c1`, for which the Potency result was “inactive”.

`Cc1oc2c(c1C(=O)Nc1ccc(F)c(F)c1)C1=NCCN1C=N2`: the Potency entry was “inactive”.

As for `Cc1cccc(NC(=O)CSc2nc(-c3ccco3)cc(C(F)(F)F)n2)c1C`, the Potency entry was “inactive”.

In the case of `CCOC(=O)c1c(N)n(-c2cccc(C)c2C)c2nc3ccccc3nc12`, the Potency result is “inactive”.

With `COc1ccc(C)cc1N(C)C(=O)c1c(C)oc2ncnc(N3CCOCC3)c12`, the Potency entry is “inactive”.

Consider `COC(=O)c1ccc(NC(=O)c2cccc3c2C(=O)N(C2CCCCC2)C3)cc1`, for which the Potency entry was “inactive”.

Regarding `Cc1ccc(-c2cc(C(=O)NN)n[nH]2)o1`, the Potency result was “inactive”.

Turning to `O=C(CSc1nc2ccccc2c(=O)[nH]1)Nc1nc(-c2ccc(Br)cc2)cs1`, the Potency is 5.01 µM (active).

`Cc1c(C(=O)N(C)C)sc2c1c(=O)n(-c1ccc(F)cc1)c(=O)n2CC(=O)N(C)c1ccccc1`: the Potency result was “inactive”.

As to `O=C(/C=C/c1ccc([N+](=O)[O-])o1)NNC(=O)c1ccc(F)cc1`, the Potency is 79.4 µM (active).

For the molecule `CCc1ccc(-n2nnc(-c3nc(-c4ccccc4)no3)c2C)cc1`, the Potency entry was “inactive”.

Turning to `COc1ccccc1NC(=O)CSC1=Nc2ccccc2C2=NC(CC(=O)NCc3cccs3)C(=O)N12` (stereo not drawn), the Potency entry was “inactive”.

As to `Cc1cc(C)c2nc(-c3cccnc3)cc(C(=O)Nc3ccc(S(=O)(=O)Nc4onc(C)c4C)cc3)c2c1`, the Potency was 44.7 µM (active).

For `CC(=O)Nc1ccc(NC(=O)c2cc3sccc3n2Cc2ccc(F)cc2)cc1`, the Potency result was “inactive”.

The record behind these values is PubChem BioAssay AID588591 (National Center for Advancing Translational Sciences (NCATS), 2011).
